# Reference: the supplement of paper PMC6555819
# Experiments:
# Experiment in all cases: PBM binding z-score (relative to random genomic background probes); higher = stronger binding; sequences stand for … in GC…GCGATTGACAGCGTAGAATGAAGG
# [1] = system: FXR:RXRa (NR concentration 270 nM, RXRa partner concentration 90 nM)
# Summary of the method: (§1)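 Regression normalization was applied to scanned fluorescence from custom Agilent 4×180K protein-binding microarrays. Before scanning, arrays were incubated 1 h with ligand-free nuclear receptor dimers, and binding was detected with antibodies against each partner (one per run). Binding z-scores use the random background probes as reference.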
# [2] = system: LXRa:RXRa (NR concentration 270 nM, RXRa partner concentration 90 nM)
# Summary of the method: as §1
# [3] = system: LXRa homodimer (NR concentration 270 nM)
# Summary of the method: as §1
# [4] = system: LXRb:RXRa (NR concentration 270 nM, RXRa partner concentration 90 nM)
# Summary of the method: as §1
# [5] = system: LXRb homodimer (NR concentration 270 nM)
# Summary of the method: as §1
# [6] = system: PPARa:RXRa (NR concentration 270 nM, RXRa partner concentration 90 nM)
# Summary of the method: as §1
# [7] = system: PPARg:RXRa (NR concentration 180 nM, RXRa partner concentration 90 nM)
# Summary of the method: as §1
# [8] = system: PPARg:RXRa 270nM:90nM, anti-RXR (NR concentration 270 nM, RXRa partner concentration 90 nM)
# Summary of the method: as §1
# [9] = system: PPARg:RXRa 30nM:10nM, anti-RXR (NR concentration 30 nM, RXRa partner concentration 10 nM)
# Summary of the method: as §1
# [10] = system: PPARg:RXRa 90nM:30nM, anti-RXR (NR concentration 90 nM, RXRa partner concentration 30 nM)
# Summary of the method: as §1
# [11] = system: PPARg:RXRa DBDmut IVT, anti-RXR (DBD mutation: RXRa K156A/R161A, NR concentration 270 nM, RXRa partner concentration 90 nM)
# Summary of the method: as §1
# [12] = system: PPARg:RXRa IVT, anti-PPARg (NR concentration 270 nM, RXRa partner concentration 90 nM)
# Summary of the method: as §1
# [13] = system: PPARg DBDmut:RXRa IVT, anti-PPARg (DBD mutation: PPARg1 K132A/R137A, NR concentration 270 nM, RXRa partner concentration 90 nM)
# Summary of the method: as §1
# [14] = system: PPARg DBDmut IVT, anti-PPARg (DBD mutation: PPARg1 K132A/R137A, NR concentration 270 nM)
# Summary of the method: as §1
# [15] = system: PPARg homodimer (NR concentration 180 nM)
# Summary of the method: as §1
# [16] = system: PXR:RXRa (NR concentration 270 nM, RXRa partner concentration 90 nM)
# Summary of the method: as §1
# [17] = system: PXR homodimer (NR concentration 270 nM)
# Summary of the method: as §1
# [18] = system: RARa:RXR (NR concentration 270 nM, RXRa partner concentration 90 nM)
# Summary of the method: as §1
# [19] = system: RARa homodimer (NR concentration 270 nM)
# Summary of the method: as §1
# [20] = system: RARb:RXRa (NR concentration 270 nM, RXRa partner concentration 90 nM)
# Summary of the method: as §1
Sequence,PBM binding z-score [1],PBM binding z-score [2],PBM binding z-score [3],PBM binding z-score [4],PBM binding z-score [5],PBM binding z-score [6],PBM binding z-score [7],PBM binding z-score [8],PBM binding z-score [9],PBM binding z-score [10],PBM binding z-score [11],PBM binding z-score [12],PBM binding z-score [13],PBM binding z-score [14],PBM binding z-score [15],PBM binding z-score [16],PBM binding z-score [17],PBM binding z-score [18],PBM binding z-score [19],PBM binding z-score [20]
CCTAGCAGGCCATGGTCACTCAAGCATTTCGCTT,-0.268,-0.369,-0.374,-0.307,-0.863,-0.349,-0.143,-0.198,-0.855,-0.418,1.57,0.401,-1.7,-1.39,-0.683,-0.611,-0.713,-0.498,-0.226,0.678
ACTTACGGGTCAACGCGGTTATAGCACGCGTATA,6.63,4.76,0.698,4.08,0.727,5.52,4.9,5.47,1.84,4.14,3.64,4.12,1.26,1.32,1.91,3.92,0.241,4.45,0.802,4.04
TCTGCGAGGTCAGTTGGTCAGCTAACGAGCTGCC,4.64,3.16,0.00554,2.69,1.26,3.99,2.69,3.5,1.59,2.61,1.99,3.25,2.02,0.235,1,2.88,0.146,2.68,-0.6,4.51
AGACCAAGGTGATCGTGAGGTCGTTGATACTAAC,1.27,0.891,0.368,0.98,-0.813,1.58,0.415,0.494,0.11,0.313,0.783,0.9,-0.832,-0.109,0.38,2.79,0.858,1.72,-0.21,1.32
TGTCAAAGTCCAAAGGTAACGTAAGTATCCACAC,-0.0292,0.605,-0.413,0.55,-0.353,1.61,2.27,2.93,1.07,2.43,-0.118,1.79,0.417,1.16,0.272,0.511,-0.0654,0.938,0.285,1.93
GCTGCTAGGTAAACTGATGGTCAGCTAAAGCTCG,-0.373,-0.492,-0.956,-0.723,-0.701,-0.566,-0.301,-0.644,-0.739,-0.98,0.994,0.0303,-1.25,-0.794,-1.08,-0.636,-0.67,-0.68,-1.2,-0.155
CGAACGAGGGCATGAGTTCATAGCAAATGCCGAT,2.26,2.23,1,1.51,-0.903,3.24,2.37,2.91,0.55,2.23,3.09,2.4,-0.0442,-0.857,0.292,4.74,7.66,2.71,-0.81,3.01
TCATATAGGTAATACAGGTCAAAGTCGGCATCTA,3.34,5.45,7.33,4.42,1.69,4.33,3.55,4.08,4.34,4.27,4.69,4.55,2.09,2.09,2.8,3.34,1.5,3.94,2.09,2.49
CCTTACGGGTCACGAGGTTATAGCGCGACGAGCG,7,4.91,0.435,3.79,-0.01,6.01,7.42,6.71,3.03,5.28,3.89,5.36,1.53,2.01,3.21,4.57,0.486,6.3,1.06,4.56
CTCGAAAGGTCGGCTGAGGTGAGTATACGGATAA,3.7,2.47,-0.364,1.86,-0.336,3.62,0.965,2.18,0.306,1.12,-0.0166,1,-0.0144,-0.891,1.16,4.09,-0.42,3.02,-0.275,3.56
CATACAGGGTGAGCTAGGCCAGAGTAGGGACGGC,0.0783,-0.27,-0.348,-0.501,-0.241,0.234,0.608,-0.129,-0.308,-0.186,0.503,1.32,-0.282,-0.518,-0.692,-0.394,-0.379,-0.0235,-0.0733,0.894
CCTACTGGGCCATGAGGTCATTGATATCAACGTT,3.57,2.77,1.87,3.24,-0.168,4.19,4.59,4.66,2.55,4.53,4.24,5.54,0.512,-0.0861,2.41,4.71,3.85,4.49,0.257,2.91
CCTAATTGGTCAAGGTCACACACGCTATAGGTAC,4.21,4.15,2.33,4.22,1.18,4.36,3.13,3.45,1.13,2.69,2.69,3.49,1.13,1.42,3.47,4.32,1.9,4.28,2.79,4.22
CCTACTGGGCCATCCGGTCATTGATATCAACGTT,0.445,0.184,1.03,0.144,0.244,1.37,1.4,2.5,0.753,1.81,3.87,4.21,-0.352,-0.431,0.811,-0.0327,-0.0108,0.187,-0.315,1.42
TAGCCTAGGTCACTCAGGGGCCAGTATAGAAAGC,3.32,2.18,-0.258,2,-0.123,3.18,2.64,2.29,0.26,1.24,1.65,3.3,0.795,0.141,1.5,1.73,-0.391,3.07,-0.348,3.99
TAGCCCAGGTCATGGGCCAGTATACCACGCGAAC,5.49,3.68,0.403,2.34,-0.434,4.31,3.87,3.37,0.448,2.04,0.271,2.71,0.391,-0.431,0.53,2.24,-0.39,2.96,0.0198,3.78
CAAACTGGGTCAAGGTCAAAGTCGGTTTGTGCCA,6.14,4.7,2.42,4.41,0.882,5.96,9.55,7.65,6.43,7.63,8.04,8.43,4.25,1.48,4.04,5.26,2.48,5.2,1.14,4.95
